The supplement of paper PMC11732987, “Enantioselective OTUD7B fragment discovery through chemoproteomics screening and high-throughput optimisation” (Communications Chemistry, 2025)

Legend:
Test in all cases: log2 ratio of Biotin-Ahx-Ub-VS probe labelling (fragment/DMSO); higher = less target engagement (more negative = stronger competition), active = hit call of the paper (q ≤ 0.05, log2 ratio ≤ -1)
Conditions in all cases: compound concentration: 200 uM; treatment time: 3 h
OTUD6B = molecular target: T1, OTUD6B (UniProt Q8N6M0)
T1 sequence (whole entry): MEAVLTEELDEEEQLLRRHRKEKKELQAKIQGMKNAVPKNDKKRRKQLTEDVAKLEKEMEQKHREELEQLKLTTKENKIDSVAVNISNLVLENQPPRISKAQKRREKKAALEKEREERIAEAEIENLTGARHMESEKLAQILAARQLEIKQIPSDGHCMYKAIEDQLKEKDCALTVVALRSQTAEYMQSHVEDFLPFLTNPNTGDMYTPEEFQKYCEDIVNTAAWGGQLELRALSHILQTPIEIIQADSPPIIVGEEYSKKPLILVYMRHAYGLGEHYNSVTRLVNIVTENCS
Summary of the method: (§1)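 HEK293T lysate, 495 µg per sample in Tris/CHAPS/IGEPAL buffer with protease inhibitors, was treated in triplicate with fragment at 200 µM or vehicle for 3 h and then with Biotin-Ahx-Ub-VS at 0.5 µM final for 1 h. Labelled DUBs were NeutrAvidin-enriched, digested with LysC and trypsin, and run by diaPASEF LC-MS/MS. Spectronaut label-free quantities were global-median-normalised, and values are average log2 fragment/vehicle ratios by unpaired t-test on proteins with ≥2 unique peptides.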

OTUD7B = molecular target: T2, OTUD7B (UniProt Q6GQQ9)
T2 sequence (whole entry): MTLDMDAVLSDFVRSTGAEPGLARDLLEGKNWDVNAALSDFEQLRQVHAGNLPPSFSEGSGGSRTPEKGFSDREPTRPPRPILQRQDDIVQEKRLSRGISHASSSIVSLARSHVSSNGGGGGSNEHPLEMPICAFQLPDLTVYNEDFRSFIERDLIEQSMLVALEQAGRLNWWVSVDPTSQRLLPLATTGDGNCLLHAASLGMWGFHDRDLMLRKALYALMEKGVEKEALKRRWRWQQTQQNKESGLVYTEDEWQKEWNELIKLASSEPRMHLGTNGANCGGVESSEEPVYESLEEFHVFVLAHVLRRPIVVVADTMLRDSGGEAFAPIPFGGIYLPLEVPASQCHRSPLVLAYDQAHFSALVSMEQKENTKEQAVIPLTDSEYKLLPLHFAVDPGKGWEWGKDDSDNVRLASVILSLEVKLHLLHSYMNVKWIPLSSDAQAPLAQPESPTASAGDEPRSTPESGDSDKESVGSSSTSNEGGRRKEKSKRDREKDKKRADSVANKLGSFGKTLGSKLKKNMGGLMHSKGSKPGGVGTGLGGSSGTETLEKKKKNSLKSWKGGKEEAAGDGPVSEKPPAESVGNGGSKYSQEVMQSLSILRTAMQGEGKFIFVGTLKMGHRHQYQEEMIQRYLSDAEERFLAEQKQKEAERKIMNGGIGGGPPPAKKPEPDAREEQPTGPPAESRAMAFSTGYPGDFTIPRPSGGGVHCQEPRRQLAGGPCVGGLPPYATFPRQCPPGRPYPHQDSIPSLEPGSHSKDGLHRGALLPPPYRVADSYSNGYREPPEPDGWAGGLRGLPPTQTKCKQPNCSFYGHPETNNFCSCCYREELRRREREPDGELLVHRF
Summary of the method: as §1

PRPF8 = PRPF8 (UniProt Q6P2Q9)
Summary of the method: as §1

PSMD7 = molecular target: T3, PSMD7 (UniProt P51665)
T3 sequence (whole entry): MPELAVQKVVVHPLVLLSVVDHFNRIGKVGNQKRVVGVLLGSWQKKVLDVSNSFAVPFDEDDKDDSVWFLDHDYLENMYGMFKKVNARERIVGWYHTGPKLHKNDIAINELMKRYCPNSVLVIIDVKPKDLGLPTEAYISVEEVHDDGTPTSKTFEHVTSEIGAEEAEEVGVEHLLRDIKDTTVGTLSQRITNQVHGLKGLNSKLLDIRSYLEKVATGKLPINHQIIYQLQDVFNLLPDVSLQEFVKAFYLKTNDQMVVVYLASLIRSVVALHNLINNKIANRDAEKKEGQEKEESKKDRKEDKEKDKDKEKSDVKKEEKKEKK
Summary of the method: as §1

UCHL1 = UCHL1 (UniProt P09936)
UCHL1, sequence (P09936 whole entry, looked up): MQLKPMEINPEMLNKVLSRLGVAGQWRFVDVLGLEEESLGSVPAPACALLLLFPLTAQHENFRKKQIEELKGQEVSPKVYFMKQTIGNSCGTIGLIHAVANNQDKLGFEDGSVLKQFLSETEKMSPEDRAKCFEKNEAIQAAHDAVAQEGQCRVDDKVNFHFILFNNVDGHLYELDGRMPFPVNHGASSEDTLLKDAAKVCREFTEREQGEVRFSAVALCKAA
Summary of the method: as §1

UCHL3 = molecular target: T4, UCHL3 (UniProt P15374)
T4 sequence (whole entry): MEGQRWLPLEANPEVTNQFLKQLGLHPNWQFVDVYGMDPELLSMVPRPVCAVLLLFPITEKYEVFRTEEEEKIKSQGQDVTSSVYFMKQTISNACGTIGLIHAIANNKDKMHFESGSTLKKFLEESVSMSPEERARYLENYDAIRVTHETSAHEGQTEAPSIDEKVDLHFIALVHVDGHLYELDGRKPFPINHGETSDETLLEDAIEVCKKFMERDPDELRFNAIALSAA
Summary of the method: as §1

UCHL5 = molecular target: T5, UCHL5 (UniProt Q9Y5K5)
T5 sequence (whole entry): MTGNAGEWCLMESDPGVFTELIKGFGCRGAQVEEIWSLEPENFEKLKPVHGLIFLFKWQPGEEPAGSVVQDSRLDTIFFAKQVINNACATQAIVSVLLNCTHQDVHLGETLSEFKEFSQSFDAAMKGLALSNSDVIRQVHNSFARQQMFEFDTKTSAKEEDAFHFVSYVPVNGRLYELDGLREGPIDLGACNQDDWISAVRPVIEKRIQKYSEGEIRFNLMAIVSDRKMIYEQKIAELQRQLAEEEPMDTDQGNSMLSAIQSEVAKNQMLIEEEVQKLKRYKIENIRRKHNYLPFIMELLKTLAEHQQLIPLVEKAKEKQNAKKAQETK
Summary of the method: as §1

USP10 = USP10 (UniProt Q14694)
USP10, sequence (Q14694 whole entry): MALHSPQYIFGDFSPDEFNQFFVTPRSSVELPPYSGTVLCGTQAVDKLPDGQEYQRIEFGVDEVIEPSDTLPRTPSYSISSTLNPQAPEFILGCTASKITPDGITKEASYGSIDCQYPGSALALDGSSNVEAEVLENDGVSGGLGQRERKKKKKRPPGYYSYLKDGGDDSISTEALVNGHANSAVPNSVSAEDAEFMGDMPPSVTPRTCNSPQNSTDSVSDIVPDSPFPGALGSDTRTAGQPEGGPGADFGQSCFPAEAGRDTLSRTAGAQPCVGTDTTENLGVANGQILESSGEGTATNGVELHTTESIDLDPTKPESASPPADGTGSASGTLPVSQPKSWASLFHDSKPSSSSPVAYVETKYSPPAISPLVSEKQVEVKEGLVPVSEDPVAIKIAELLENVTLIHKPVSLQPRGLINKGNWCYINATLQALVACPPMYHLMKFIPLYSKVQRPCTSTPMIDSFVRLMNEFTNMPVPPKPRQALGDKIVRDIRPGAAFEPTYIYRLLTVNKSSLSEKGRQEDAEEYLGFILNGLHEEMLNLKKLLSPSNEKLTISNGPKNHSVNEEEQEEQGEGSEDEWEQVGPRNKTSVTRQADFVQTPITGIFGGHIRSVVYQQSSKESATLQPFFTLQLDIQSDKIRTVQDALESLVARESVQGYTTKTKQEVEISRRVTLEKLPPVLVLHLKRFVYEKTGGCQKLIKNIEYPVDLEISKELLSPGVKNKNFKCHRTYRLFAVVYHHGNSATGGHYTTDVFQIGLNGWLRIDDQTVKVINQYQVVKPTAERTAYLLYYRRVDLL
Summary of the method: as §1

USP15 = molecular target: T6, USP15 (UniProt Q9Y4E8)
T6 sequence (whole entry): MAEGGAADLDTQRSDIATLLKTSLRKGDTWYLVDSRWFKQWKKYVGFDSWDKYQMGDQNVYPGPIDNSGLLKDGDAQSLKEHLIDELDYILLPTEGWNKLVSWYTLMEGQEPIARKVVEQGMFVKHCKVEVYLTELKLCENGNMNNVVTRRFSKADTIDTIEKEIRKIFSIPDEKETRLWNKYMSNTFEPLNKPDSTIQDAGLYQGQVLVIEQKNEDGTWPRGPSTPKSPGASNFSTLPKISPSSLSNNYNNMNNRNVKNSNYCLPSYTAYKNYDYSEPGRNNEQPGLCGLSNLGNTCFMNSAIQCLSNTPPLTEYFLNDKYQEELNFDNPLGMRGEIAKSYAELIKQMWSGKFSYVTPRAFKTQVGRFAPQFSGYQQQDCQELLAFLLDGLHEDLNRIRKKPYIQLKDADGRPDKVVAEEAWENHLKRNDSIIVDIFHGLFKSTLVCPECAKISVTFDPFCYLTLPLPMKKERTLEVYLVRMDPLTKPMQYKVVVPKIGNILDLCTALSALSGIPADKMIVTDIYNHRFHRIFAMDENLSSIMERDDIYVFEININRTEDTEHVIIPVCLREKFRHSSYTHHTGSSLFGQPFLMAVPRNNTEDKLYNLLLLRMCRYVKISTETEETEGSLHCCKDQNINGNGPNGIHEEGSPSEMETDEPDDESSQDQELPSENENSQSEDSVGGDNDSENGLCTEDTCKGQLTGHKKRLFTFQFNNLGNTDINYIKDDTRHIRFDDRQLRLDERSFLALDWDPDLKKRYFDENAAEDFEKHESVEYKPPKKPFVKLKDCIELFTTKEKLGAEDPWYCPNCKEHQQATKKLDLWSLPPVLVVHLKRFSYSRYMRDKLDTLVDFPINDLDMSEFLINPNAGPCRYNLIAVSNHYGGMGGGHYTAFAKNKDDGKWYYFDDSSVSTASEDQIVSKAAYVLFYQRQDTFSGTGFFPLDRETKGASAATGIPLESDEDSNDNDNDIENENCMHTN
Summary of the method: as §1

USP16 = USP16 (UniProt Q9Y5T5)
USP16, sequence (Q9Y5T5 whole entry, looked up): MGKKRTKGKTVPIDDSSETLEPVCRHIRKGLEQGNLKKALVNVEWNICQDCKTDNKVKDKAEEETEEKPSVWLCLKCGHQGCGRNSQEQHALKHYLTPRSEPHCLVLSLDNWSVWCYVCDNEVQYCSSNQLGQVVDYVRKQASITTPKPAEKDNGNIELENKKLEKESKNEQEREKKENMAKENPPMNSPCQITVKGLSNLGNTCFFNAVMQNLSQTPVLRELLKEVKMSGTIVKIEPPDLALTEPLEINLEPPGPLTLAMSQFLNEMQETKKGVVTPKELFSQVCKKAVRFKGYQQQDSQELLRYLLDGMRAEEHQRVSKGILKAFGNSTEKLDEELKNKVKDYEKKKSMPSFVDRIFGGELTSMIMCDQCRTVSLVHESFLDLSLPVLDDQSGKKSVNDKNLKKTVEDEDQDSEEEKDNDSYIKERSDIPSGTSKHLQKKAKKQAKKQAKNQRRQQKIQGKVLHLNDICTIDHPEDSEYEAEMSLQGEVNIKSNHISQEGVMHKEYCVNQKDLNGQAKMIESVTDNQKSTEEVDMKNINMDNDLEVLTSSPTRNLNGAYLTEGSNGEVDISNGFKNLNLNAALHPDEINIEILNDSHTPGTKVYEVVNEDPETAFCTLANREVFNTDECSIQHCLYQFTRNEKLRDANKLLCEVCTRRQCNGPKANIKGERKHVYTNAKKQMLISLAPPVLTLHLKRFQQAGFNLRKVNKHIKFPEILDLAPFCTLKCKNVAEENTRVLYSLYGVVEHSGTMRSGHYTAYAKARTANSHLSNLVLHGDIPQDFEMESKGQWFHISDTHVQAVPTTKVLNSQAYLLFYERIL
Summary of the method: as §1

Measured: log2 ratio of Biotin-Ahx-Ub-VS probe labelling

Cl.O=C(CCl)N1CCC(n2nc3ccccc3n2)CC1
inactive: OTUD6B -0.35 | OTUD7B -0.287 | PRPF8 0.224 | PSMD7 -0.494 | UCHL1 -0.9 | UCHL3 -0.23 | UCHL5 -0.457 | USP10 -0.135 | USP15 -0.702 | USP16 -0.441
